Most compounds without a hit are left out; they make up all but 3.4% or so of the library.
GPR151 ag – activators of human GPR151, primary screen, cell-based, PathHunter beta-arrestin, luminescence; G-protein coupled receptor 151 (Homo sapiens), Q8TDV0; PathHunter beta-arrestin GPR151 cells; activation, % at 11.2 µM; 650,000 compounds, 1% hits; in the data active = activation above about 4.9%;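 also: 0% = median of compound wells and 100% = cells with positive control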
Target sequence (Q8TDV0 whole entry, looked up): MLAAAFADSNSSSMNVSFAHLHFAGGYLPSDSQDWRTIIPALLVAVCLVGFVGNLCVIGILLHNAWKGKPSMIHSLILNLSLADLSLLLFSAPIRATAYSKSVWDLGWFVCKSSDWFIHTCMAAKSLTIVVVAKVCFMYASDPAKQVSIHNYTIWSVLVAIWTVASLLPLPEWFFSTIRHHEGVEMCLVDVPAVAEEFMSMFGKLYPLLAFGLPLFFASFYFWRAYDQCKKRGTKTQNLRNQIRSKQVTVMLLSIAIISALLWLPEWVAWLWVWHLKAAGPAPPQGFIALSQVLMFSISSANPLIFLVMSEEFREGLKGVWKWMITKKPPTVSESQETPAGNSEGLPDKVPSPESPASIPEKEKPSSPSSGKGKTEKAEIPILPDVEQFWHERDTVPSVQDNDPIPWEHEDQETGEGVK
MITF inh – MITF inhibitors, primary screen, biochemical, AlphaScreen, human; Microphthalmia-associated transcription factor (Homo sapiens), O75030; AlphaScreen MITF homodimerization, bead proximity signal; inhibition, % at 2.6 µM; 650,000 compounds, 0.91% hits; AID 1259374, 2018; in the data active = inhibition above about 50%;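 also: 0% = vehicle wells with protein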
FBW7 act – FBW7 E3 ligase activators, primary screen, biochemical, AlphaScreen, human; AlphaScreen FBW7–phospho-cyclin E peptide binding, activator screen; normalized activity (activation), % at 26.1 µM; 650,000 compounds, 0.13% hits; AID 1259310, 2017; in the data active = normalized activity above about 1.9%;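 also: purified mutant Fbw7 with reduced substrate affinity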
TEAD-YAP inh – TEAD-YAP interaction inhibition, primary screen, TEAD-YAP interaction inhibitor project, luminescence, HEK-TIYL cells | TEAD-Gal4/YAP UAS-luciferase luminescence | inhibition, % at 9.12 µM | 640,000 compounds, 1.4% hits | AID 1259422, 2018; in the data active = inhibition above about 32%;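 also: 0% = median of test compound wells and 100% = reference inhibitor wells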
GPR151 confirm – GPR151 activators, triplicate retest, confirmation, cell-based, PathHunter beta-arrestin, luminescence; shares compounds with GPR151 ag; 6,700 tested, under 10 active; activation, % at 11.2 µM; GPR151 PathHunter beta-arrestin cells, 90 min; % of EA-reagent control over plate median;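 active = mean percent activation across replicates above the confirmation screen cutoff of 4.91%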
GPR119 counter – GPR119 activators in beta-arrestin cells, counter-screen for GPR151 activator project, cell-based, PathHunter beta-arrestin, luminescence, triplicate. activation, % at 11.2 µM. 90 min; 0 = compound-well median, 100 = enzyme-acceptor control. 6,700 compounds, 0.3% hits. shares compounds with GPR151 ag;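 active = mean percent activation in the counterscreen above 29.09%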;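 also: counterscreen on off-target GPR119 to flag nonselective hits from the GPR151 activator screen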
Starred values were filed as active, the others as inactive.

For Cc1c(N2C(=O)c3ccc(Br)cc3C2=O)c(=O)n(-c2ccccc2)n1C the results were GPR151 ag 5.2*, MITF inh 3, FBW7 act 0, TEAD-YAP inh -5, GPR151 confirm 0 and GPR119 counter -4.
For COC(=O)C1=C(C)N(C)C(=O)NC1c1ccc(Br)cc1 (configuration not stated) the results were GPR151 ag 5.2*, MITF inh 9, FBW7 act 0, TEAD-YAP inh 11, GPR151 confirm 0 and GPR119 counter -4.
`C=C/C=C(\C(F)=C/C)C1CC2(CC(C)(C)NC(=O)N2)Oc2cc(O)ccc21` (configuration not stated) gave GPR151 ag 0, MITF inh -3, FBW7 act 0 and TEAD-YAP inh -5.
Screening CCN1C(=O)[C@H]2[C@H]3[C@H](O)[C@H](O)C/C(=N\NC(=O)OCc4ccccc4)[C@@H]3CC[C@H]2C1=O returned GPR151 ag 5.0*, MITF inh 9, FBW7 act 0, GPR151 confirm 0 and GPR119 counter 8.
`COc1ccc(-n2ncc3c(Nc4ccc(F)cc4)ncnc32)cc1` gave GPR151 ag 4, MITF inh 0, FBW7 act 0 and TEAD-YAP inh -2.
For Cc1cc(C)cc(N(CC(=O)Nc2ccc(C)c(C)c2)S(=O)(=O)c2c(C)noc2C)c1 the results were GPR151 ag -1, MITF inh -1, FBW7 act 0 and TEAD-YAP inh -3.
`Cc1ccc(C)c(OCCN2CCNCC2)c1` gave GPR151 ag 9.0*, MITF inh 35, FBW7 act 0, TEAD-YAP inh 6, GPR151 confirm 0 and GPR119 counter 2.
For CCCCCN1C(=O)C(=O)c2ccccc21 the results were GPR151 ag 2, MITF inh -3, FBW7 act 0 and TEAD-YAP inh -1.
Screening Oc1c(C(Nc2ncccn2)c2ccc(F)cc2)ccc2cccnc12 (configuration not stated) returned GPR151 ag 2, MITF inh 15, FBW7 act 0 and TEAD-YAP inh 1.
`O=C(CSc1cccc[n+]1[O-])Nc1ccc(S(=O)(=O)N2CCCC2)cc1` gave GPR151 ag 6.4*, MITF inh -10, FBW7 act 0, TEAD-YAP inh 3, GPR151 confirm 0 and GPR119 counter -2.
CCOc1cc(S(=O)(=O)n2nnc3ccccc32)ccc1F was read as GPR151 ag 5.1*, MITF inh -20, FBW7 act -1, TEAD-YAP inh 9, GPR151 confirm 0 and GPR119 counter 15.
`CC1CCCC(NS(=O)(=O)c2ccc(F)c(C(=O)Nc3cc(Cl)ccc3Cl)c2)C1C` (configuration not stated) gave GPR151 ag 7.3*, MITF inh -12, FBW7 act 0, TEAD-YAP inh 2, GPR151 confirm 0 and GPR119 counter -1.
Cc1cnc(Nc2ncccn2)nc1NCc1cccc(C(F)(F)F)c1 was read as GPR151 ag 0, MITF inh -11, FBW7 act 0 and TEAD-YAP inh 0.
Screening c1ccc2c(c1)CCN(CCCNc1nc3ccccc3n3nnnc13)C2 returned GPR151 ag 6.7*, MITF inh 1, FBW7 act 0, TEAD-YAP inh -9, GPR151 confirm 0 and GPR119 counter -7.
`O=C(COc1ccccc1)n1nc(NCc2ccccc2)nc1NCc1ccccc1` gave GPR151 ag 8.8*, MITF inh 4, FBW7 act 0, TEAD-YAP inh -3, GPR151 confirm 0 and GPR119 counter 4.
For CC(=O)Nc1nonc1-c1nc2ccccc2n1Cc1c(F)cccc1Cl the results were GPR151 ag -1, MITF inh 3, FBW7 act 0 and TEAD-YAP inh -6.
Screening COc1ccc(CNc2ccnc3c(-c4ccc(OC)cc4)cnn23)cc1 returned GPR151 ag 2, MITF inh -1, FBW7 act 0 and TEAD-YAP inh 12.
`C=CCc1cccc2cc(C(=O)NCc3ccccc3)c(=N)oc12` gave GPR151 ag 1, MITF inh -14, FBW7 act 0 and TEAD-YAP inh -2.
Screening COc1ccc(-n2ncc3c(N4CCN(c5ccc(C)cc5)C(C)C4)ncnc32)cc1 (configuration not stated) returned GPR151 ag 2, MITF inh 0, FBW7 act 0 and TEAD-YAP inh -2.
Screening CC1CCN(S(=O)(=O)c2ccc(NC(=O)CSc3nc4ccccc4o3)cc2)CC1 returned GPR151 ag 16*, MITF inh 4, FBW7 act 0, TEAD-YAP inh 11, GPR151 confirm 2 and GPR119 counter 27.
COc1ccc(C2NC(C(=O)O)C3C(=O)N(c4ccc(F)cc4)C(=O)C23)c(OC)c1 (configuration not stated) was read as GPR151 ag 1, MITF inh -5, FBW7 act 0 and TEAD-YAP inh 4.
Screening c1ccc(OCCNc2ncnc3nc(Nc4cnccn4)[nH]c23)cc1 returned GPR151 ag 5.7*, MITF inh 4, FBW7 act 0, TEAD-YAP inh 4, GPR151 confirm -2 and GPR119 counter -2.
`O=C(Oc1cccc2cccnc12)c1cc(I)ccc1Cl` gave GPR151 ag -1, MITF inh 18, FBW7 act 0 and TEAD-YAP inh -2.
`COc1ccc(Cl)cc1NC(=O)CCc1nnc2ccc(N3CCN(C)CC3)nn12` gave GPR151 ag 5.1*, MITF inh -11, FBW7 act 0, TEAD-YAP inh -2, GPR151 confirm 0 and GPR119 counter 2.
`COc1cccc(-n2c(=S)sc3c(=O)n(-c4ccccc4C)c(SCc4csc(C)n4)nc32)c1` gave GPR151 ag 2, MITF inh -10, FBW7 act 0 and TEAD-YAP inh -8.
Screening Cn1nnc2cc(NC(=O)Nc3ccccc3F)ccc21 returned GPR151 ag -3, MITF inh 2, FBW7 act 0 and TEAD-YAP inh 11.
`CN(CC(=O)c1ccc2cc[nH]c2c1)Cc1ccccc1` gave GPR151 ag 5.3*, MITF inh 14, FBW7 act 1, TEAD-YAP inh -20, GPR151 confirm 0 and GPR119 counter -7.
`COc1cc(NC(=O)c2cccc(-n3cc(Nc4cnnn4-c4ccccc4)cn3)c2)ccc1N1CCOCC1` gave GPR151 ag -2, MITF inh 7, FBW7 act 0 and TEAD-YAP inh 18.

From PubChem BioAssay
